According to the supplement of paper PMC10849652:
About 8,800 targets were measured; listed, in parts, are those with a hit and a random draw of the rest. About 0.5% of all pairs of compound and target were hits.

Experiments:
Assay in all cases: log2 fold change, soluble protein after heating vs DMSO (PISA); higher = thermal stabilisation; K562 lysate, 10 uM; active = over 0.2 and 3.5 SD of the protein, either way, in both replicates (recomputed)
[1] = compound: C1=CC=C(C=C1)[C@H](COC2=CC3=C(C=C2)NC(=O)N3)NC(=O)C4=CC=CN(C4=O)CC5=CC(=C(C=C5)F)F
Summary of the method: (§1)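 Quantification was by TMTpro 16plex LC-MS/MS with equalised channel sums, applied to the supernatant after 21,000xg for 90 min. Samples were crude K562 extract at 1 mg/mL protein in PBS pH 7.4 with 1 mM MgCl2, treated with 10 μM compound for 30 min, heated for 3 min across 48°C-58°C, pooled and brought to 0.5% NP-40 at 4°C. Values are log-two fold changes in thermal stability relative to solvent controls, from duplicates.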

[2] = compound: CC1=C(SC2=C1C(=N[C@H](C3=NN=C(N32)C)CC(=O)N)C4=CC=C(C=C4)Cl)C
Summary of the method: as §1

[3] = compound: CC1=C2C(=CC=C1)N=C(N(C2=O)C3=CC=CC=C3C)CN4C=NC5=C(N=CN=C54)N
Summary of the method: as §1

[4] = compound: Cc1sc2c(c1C)C(c1ccc(Cl)cc1)=N[C@@H](CC(=O)OC(C)(C)C)c1nnc(C)n1-2
Summary of the method: as §1

[5] = compound: c1ccc([C@@H]2C[C@H]2NC2CCNCC2)cc1
Summary of the method: as §1

Measured: log2 fold change

TRAPPC9 isoform 2 (UniProt Q96Q05)
inactive: [1] 0.001 | [2] 0.05 | [3] 0 | [4] 0.055 | [5] -0.042

TTL (UniProt Q8NG68)
Chain of UniProt Q8NG68 (Q8NG68 whole entry, looked up): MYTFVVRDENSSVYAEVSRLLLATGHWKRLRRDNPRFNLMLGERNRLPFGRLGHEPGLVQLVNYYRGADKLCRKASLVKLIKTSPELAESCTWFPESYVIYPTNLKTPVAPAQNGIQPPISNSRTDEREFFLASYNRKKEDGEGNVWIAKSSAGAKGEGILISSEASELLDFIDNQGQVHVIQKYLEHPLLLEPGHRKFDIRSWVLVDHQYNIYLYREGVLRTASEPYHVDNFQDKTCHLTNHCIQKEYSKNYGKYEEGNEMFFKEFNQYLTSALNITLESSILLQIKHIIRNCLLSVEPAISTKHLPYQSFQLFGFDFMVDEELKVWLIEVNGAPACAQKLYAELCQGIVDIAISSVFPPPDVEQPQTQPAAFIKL
inactive: [1] 0.004 | [2] -0.029 | [3] 0.145 | [4] 0.014 | [5] 0.104

TTC5 (UniProt Q8N0Z6)
Chain of UniProt Q8N0Z6 (Q8N0Z6 whole entry, looked up): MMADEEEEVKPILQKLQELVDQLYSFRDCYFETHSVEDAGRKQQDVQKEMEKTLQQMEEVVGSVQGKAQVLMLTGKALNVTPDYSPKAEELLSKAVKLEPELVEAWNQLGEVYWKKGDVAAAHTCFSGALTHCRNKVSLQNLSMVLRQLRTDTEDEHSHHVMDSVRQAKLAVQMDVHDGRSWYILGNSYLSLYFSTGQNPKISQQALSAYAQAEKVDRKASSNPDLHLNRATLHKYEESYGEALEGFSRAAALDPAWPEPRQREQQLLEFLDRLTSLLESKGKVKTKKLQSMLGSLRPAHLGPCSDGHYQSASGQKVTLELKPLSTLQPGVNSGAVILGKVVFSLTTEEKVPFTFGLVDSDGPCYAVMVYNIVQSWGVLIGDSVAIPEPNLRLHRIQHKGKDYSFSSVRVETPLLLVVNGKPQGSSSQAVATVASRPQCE
inactive: [1] -0.022 | [2] 0.009 | [3] 0.035 | [4] 0.039 | [5] 0.002

UBR3 isoform 4 (UniProt Q6ZT12)
inactive: [1] -0.027 | [2] -0.032 | [3] 0.009 | [4] -0.016 | [5] 0.076

TMPO (UniProt P42167)
inactive: [1] -0.017 | [2] 0.044 | [3] -0.042 | [4] 0.042 | [5] -0.023

TBK1 (UniProt Q9UHD2)
inactive: [1] -0.012 | [2] 0.021 | [3] -0.031 | [4] -0.003 | [5] -0.023

TFIP11 (UniProt Q9UBB9)
inactive: [1] -0.033 | [2] -0.022 | [3] 0.007 | [4] -0.002 | [5] 0.044

TRIM44 (UniProt Q96DX7)
inactive: [1] 0.096 | [2] -0.126 | [3] -0.061 | [4] -0.031 | [5] 0.083

UCHL5 (UniProt Q5LJA9)
inactive: [1] 0.002 | [2] -0.059 | [3] -0.022 | [4] -0.251 | [5] 0.133

TRIM11 (UniProt Q96F44)
inactive: [1] 0.028 | [2] 0.035 | [3] 0.04 | [4] -0.011 | [5] -0.001

UCHL5 isoform 3 (UniProt Q9Y5K5)
inactive: [1] -0.001 | [2] 0.033 | [3] 0.01 | [4] 0.015 | [5] 0.029

TSPAN13 (UniProt O95857)
Chain of UniProt O95857 (O95857 whole entry, looked up): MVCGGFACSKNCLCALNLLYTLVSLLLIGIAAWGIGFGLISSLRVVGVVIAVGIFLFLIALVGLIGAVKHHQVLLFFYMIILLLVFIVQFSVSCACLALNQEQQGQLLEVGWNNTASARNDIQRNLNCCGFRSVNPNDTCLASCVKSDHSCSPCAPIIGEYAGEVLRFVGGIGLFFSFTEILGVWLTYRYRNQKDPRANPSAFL
inactive: [1] 0.076 | [2] 0.025 | [3] -0.048 | [4] 0.187 | [5] -0.131

TCAF2 (UniProt A6NFQ2)
inactive: [1] 0.159 | [2] 0.091 | [3] 0.027 | [4] 0.007 | [5] 0.042

UBE3B (UniProt Q7Z3V4)
Chain of UniProt Q7Z3V4 (Q7Z3V4 whole entry, looked up): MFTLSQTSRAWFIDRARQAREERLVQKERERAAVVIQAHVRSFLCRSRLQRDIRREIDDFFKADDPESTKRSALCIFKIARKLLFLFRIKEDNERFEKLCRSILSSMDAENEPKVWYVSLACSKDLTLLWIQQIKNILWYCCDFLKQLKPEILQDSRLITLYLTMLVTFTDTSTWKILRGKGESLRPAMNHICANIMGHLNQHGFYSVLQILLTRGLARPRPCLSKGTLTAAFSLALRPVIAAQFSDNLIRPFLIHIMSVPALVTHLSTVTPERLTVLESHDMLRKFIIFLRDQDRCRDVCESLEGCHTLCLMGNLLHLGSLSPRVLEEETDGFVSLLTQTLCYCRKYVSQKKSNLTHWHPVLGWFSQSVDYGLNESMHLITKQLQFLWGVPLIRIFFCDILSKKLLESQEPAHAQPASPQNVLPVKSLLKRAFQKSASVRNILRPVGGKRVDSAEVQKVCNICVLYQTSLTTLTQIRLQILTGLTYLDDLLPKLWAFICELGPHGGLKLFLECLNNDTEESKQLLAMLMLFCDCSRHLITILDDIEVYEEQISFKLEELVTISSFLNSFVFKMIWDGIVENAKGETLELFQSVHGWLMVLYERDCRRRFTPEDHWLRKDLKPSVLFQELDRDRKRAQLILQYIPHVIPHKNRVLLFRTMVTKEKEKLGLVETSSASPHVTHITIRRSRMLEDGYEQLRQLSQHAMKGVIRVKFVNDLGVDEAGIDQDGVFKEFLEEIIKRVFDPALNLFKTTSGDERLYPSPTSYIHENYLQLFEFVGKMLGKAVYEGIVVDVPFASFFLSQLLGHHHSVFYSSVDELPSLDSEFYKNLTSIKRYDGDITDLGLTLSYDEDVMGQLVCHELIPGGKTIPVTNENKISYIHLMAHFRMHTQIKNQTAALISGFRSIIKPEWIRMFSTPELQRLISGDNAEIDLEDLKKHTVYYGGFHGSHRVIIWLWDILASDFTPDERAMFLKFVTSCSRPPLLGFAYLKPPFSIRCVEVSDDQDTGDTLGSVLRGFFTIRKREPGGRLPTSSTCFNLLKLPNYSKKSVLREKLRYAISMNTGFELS
inactive: [1] -0.085 | [2] -0.144 | [3] -0.047 | [4] -0.045 | [5] 0.078

TDRKH (UniProt Q9Y2W6)
Chain of UniProt Q9Y2W6 (Q9Y2W6 whole entry, looked up): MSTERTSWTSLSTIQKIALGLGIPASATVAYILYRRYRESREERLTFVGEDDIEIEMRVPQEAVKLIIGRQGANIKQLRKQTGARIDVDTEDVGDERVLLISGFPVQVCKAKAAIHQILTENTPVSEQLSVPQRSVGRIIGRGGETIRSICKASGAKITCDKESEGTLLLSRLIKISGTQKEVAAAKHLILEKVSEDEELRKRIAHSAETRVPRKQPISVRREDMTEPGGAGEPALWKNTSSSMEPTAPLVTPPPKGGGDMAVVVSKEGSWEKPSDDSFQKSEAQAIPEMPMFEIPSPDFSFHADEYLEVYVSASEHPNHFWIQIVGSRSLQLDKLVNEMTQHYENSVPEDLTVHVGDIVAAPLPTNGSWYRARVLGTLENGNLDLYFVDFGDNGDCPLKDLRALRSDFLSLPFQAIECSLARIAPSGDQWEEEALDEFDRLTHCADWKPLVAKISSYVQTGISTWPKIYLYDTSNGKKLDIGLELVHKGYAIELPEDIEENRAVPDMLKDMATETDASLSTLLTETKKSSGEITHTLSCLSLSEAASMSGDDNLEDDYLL
inactive: [1] -0.02 | [2] -0.028 | [3] 0.1 | [4] 0.005 | [5] -0.053

TMEM87A (UniProt Q8NBN3)
inactive: [1] 0.066 | [2] -0.014 | [3] -0.011 | [4] -0.011 | [5] -0.128

TRMT2A (UniProt Q8IZ69)
Chain of UniProt Q8IZ69 (Q8IZ69 whole entry, looked up): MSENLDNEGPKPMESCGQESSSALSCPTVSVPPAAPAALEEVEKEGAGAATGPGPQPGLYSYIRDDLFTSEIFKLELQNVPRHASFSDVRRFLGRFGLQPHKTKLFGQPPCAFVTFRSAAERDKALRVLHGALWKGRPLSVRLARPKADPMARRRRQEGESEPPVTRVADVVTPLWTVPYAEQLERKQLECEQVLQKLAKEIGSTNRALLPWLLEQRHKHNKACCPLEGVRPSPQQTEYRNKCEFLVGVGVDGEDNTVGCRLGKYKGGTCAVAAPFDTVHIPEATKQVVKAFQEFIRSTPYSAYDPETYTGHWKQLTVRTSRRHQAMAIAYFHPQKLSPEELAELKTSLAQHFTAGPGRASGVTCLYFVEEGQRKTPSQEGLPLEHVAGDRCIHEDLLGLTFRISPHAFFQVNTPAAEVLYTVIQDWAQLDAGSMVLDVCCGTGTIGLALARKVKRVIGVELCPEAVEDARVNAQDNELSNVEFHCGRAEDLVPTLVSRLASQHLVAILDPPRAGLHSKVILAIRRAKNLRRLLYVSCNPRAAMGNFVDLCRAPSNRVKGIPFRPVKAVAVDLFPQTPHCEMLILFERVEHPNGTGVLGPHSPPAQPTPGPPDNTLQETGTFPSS
inactive: [1] 0.003 | [2] 0.02 | [3] 0.003 | [4] 0.02 | [5] 0.027

TRMT12 (UniProt Q53H54)
inactive: [1] 0.104 | [2] -0.023 | [3] -0.007 | [4] -0.061 | [5] 0.076

UBE3C (UniProt Q15386)
Chain of UniProt Q15386 (Q15386 whole entry, looked up): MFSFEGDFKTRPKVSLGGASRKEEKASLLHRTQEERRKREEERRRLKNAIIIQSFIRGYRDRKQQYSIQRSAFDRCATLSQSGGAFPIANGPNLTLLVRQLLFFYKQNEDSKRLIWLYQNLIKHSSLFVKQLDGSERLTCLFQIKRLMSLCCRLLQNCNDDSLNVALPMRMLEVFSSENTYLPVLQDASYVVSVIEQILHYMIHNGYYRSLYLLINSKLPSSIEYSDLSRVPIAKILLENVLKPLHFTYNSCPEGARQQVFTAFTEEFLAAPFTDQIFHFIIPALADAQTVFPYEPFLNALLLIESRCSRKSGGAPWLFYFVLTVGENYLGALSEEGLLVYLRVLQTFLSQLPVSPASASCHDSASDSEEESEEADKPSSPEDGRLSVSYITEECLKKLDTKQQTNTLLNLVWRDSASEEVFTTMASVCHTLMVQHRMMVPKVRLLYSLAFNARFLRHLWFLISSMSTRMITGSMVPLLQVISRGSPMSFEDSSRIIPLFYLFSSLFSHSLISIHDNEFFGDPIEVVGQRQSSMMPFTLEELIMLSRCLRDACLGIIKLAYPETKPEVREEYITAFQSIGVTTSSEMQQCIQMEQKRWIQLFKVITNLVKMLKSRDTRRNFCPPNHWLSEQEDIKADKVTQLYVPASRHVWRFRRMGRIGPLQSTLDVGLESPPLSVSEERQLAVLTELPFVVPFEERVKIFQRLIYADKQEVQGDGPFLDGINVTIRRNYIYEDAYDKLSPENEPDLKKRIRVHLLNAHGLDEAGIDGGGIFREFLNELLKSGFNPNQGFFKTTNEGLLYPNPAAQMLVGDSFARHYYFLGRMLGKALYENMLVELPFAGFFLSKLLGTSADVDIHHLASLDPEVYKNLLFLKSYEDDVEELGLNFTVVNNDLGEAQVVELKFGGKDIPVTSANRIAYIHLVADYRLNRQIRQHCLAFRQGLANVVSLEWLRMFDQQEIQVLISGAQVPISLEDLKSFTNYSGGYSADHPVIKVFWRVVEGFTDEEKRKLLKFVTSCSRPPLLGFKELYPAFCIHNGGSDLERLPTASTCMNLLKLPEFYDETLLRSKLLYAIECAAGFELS
inactive: [1] -0.027 | [2] -0.04 | [3] 0.127 | [4] 0.066 | [5] 0.039

TRMT10A (UniProt Q8TBZ6)
Chain of UniProt Q8TBZ6 (Q8TBZ6 whole entry, looked up): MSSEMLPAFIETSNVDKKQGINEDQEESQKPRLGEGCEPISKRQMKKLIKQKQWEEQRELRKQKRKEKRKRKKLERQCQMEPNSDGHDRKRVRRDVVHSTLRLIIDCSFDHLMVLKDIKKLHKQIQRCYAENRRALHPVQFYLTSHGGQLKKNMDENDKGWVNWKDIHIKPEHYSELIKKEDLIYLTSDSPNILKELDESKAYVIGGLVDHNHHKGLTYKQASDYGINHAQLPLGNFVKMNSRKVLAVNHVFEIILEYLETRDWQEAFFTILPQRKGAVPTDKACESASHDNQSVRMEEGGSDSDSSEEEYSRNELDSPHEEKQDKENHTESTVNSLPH
inactive: [1] -0.046 | [2] 0.099 | [3] -0.025 | [4] 0.016 | [5] -0.029

TUBGCP5 (UniProt Q96RT8)
inactive: [1] -0.209 | [2] 0.088 | [3] 0.039 | [4] -0.093 | [5] 0.071

TRADD (UniProt Q15628)
Chain of UniProt Q15628 (Q15628 whole entry, looked up): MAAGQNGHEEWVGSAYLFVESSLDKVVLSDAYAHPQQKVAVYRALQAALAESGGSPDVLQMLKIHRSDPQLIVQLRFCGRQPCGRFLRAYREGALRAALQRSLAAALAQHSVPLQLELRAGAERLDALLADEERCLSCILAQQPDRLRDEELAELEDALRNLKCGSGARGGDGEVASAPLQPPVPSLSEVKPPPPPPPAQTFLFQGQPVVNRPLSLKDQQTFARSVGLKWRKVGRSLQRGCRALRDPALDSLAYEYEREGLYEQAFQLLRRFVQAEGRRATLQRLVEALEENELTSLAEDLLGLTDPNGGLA
inactive: [1] -0.051 | [2] -0.016 | [3] 0.112 | [4] 0.05 | [5] 0.033

TUBGCP2 isoform 4 (UniProt Q9BSJ2)
inactive: [1] 0.009 | [2] -0.015 | [3] 0.035 | [4] 0.018 | [5] 0.097

TDRD3 isoform 3 (UniProt Q9H7E2)
inactive: [1] 0.082 | [2] 0.037 | [3] 0.027 | [4] 0.065 | [5] -0.01
